Experimental data taken from PubChem BioAssay (NCI).
The panel holds about 83,000 compounds, 20% with a hit somewhere; the sample as a whole holds those more often.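 Compound tested at a single concentration for 48 hours in 96-well plates; a percent growth value below 10 was scored as active.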 Unmarked numbers belong to inactive results. Calls of active or inactive are those of the source.

Columns and labels:
Test in all cases: NCI-60 one-dose screen, 48 h (100 = growth as untreated, 0 = no growth, -100 = all killed)
Conditions in all cases: 10 µM unless noted
DU-145 prostate = system: DU-145 prostate
K-562 leukemia = system: K-562 leukemia
MALME-3M melanoma = system: MALME-3M melanoma
MDA-MB-231 breast = system: MDA-MB-231 breast
RXF 393 renal = system: RXF 393 renal
SF-268 CNS = system: SF-268 CNS
SF-295 CNS = system: SF-295 CNS
SF-539 CNS = system: SF-539 CNS
UACC-257 melanoma = system: UACC-257 melanoma
M14 melanoma = system: M14 melanoma

SMILES	growth (DU-145 prostate)	growth (K-562 leukemia)	growth (MALME-3M melanoma)	growth (MDA-MB-231 breast)	growth (RXF 393 renal)	growth (SF-268 CNS)	growth (SF-295 CNS)	growth (SF-539 CNS)	growth (UACC-257 melanoma)	growth (M14 melanoma)
COc1cc(C(=O)/C=C/c2c(-c3cccs3)nc3ccccn23)cc(OC)c1OC	3.29% (active)	25.7%	33.9%	24.7%	2.35% (active)	21%	-29.7% (active)	-27% (active)	29.9%	11.7%
O=C1/C=C/[C@@H](O)[C@@H]2C[C@@H](O)C[C@H]2/C=C/CCC[C@H](CCOCc2ccccc2)O1	12.6%	10.2%	-24.6% (active)	-71.5% (active)	-2.06% (active)	13.1%	-18.3% (active)	26.2%	20.4%	9.22% (active)
C/C(=C(\c1ccc(OCCN2CCCCCC2)cc1)c1ccc(OC(=O)Cc2ccccc2)cc1)c1ccc(Cl)cc1	62.3%	-35.1% (active)	22.6%	35.1%	21.1%	49%	3.77% (active)	46.9%	5.81% (active)	-53.1% (active)
COc1ccc(NC(=O)c2ccc(C(=O)Nc3ccc(OC)cc3OC)cc2)c(OC)c1	94.6%	110%	84.5%	53.1%	40.5%	29.7%	57.3%	35.8%	90.6%	79.8%
Nc1c(C(=O)Nc2cccc3ncccc23)sc2nc3c(cc12)C(=O)CCC3	69.9%	31.1%	74.8%	58%	29.3%	71%	21.3%	51.8%	41.6%	50.5%
CC1(C)C2CC=C(/C=N/NC(=O)C3CCC(=O)N3)C1C2 (stereo not given)	113%	99.4%	105%	122%	121%	101%	97.4%	100%	102%	107%
COc1ccc2c(O)c(/C=C3\N=Nc4ccccc43)oc2c1C[C@H]1CCNC[C@H]1F	51.1%	37.4%	42.3%	47.8%	59.9%	77.2%	66.9%	57.4%	52.2%	28.7%
O=C(NCc1ccccc1O)c1cccc2ccccc12	95.6%	55.1%	48.7%	68.9%	95.2%	87.9%	87.3%	63.5%	75.5%	75.8%
CN1CCN(CCOc2ccc(-c3cnc4c(-c5ccc(C(F)(F)F)cc5)cnn4c3)cc2)CC1	40.7%	-36% (active)	50.4%	31.6%	32.4%	48.7%	64.4%	67.6%	8.47% (active)	-64.2% (active)
CCCCCCCCCCCCCCCCCCOc1ccccc1CC(=O)OCC[N+]1(C)CCOCC1	70.8%	58%	67.2%	49.8%	1.62% (active)	36.2%	87.3%	71.6%	103%	69.9%
CC1(C)CC2=C3C=C[C@@H]4[C@@]5(C)CC[C@H](O)C(C)(C)[C@@H]5CC[C@@]4(C)[C@]3(C)CC[C@@]2(C(=O)O)CC1=O	84.1%	57.5%	15.9%	40.4%	21.8%	35.4%	47.3%	60%	20.9%	30.3%
C[C@@H]1CC[C@@]2(OC1)O[C@H]1C[C@H]3[C@@H]4CC=C5C[C@@H](O[C@@H]6O[C@H](CO)[C@@H](O[C@@H]7O[C@@H](CO)[C@H](O)[C@H]7O)[C@H](O)[C@H]6O[C@@H]6O[C@@H](C)[C@H](O)[C@@H](O)[C@H]6O)CC[C@]5(C)[C@H]4CC[C@]3(C)[C@H]1[C@@H]2C	-95.2% (active)	-1.01% (active)	-91.6% (active)	-95.3% (active)	-95% (active)	-54.8% (active)	-91.7% (active)	-99.2% (active)	-94% (active)	-92.6% (active)
CC1CN=C(c2cccc(-c3ccc(-c4ccccc4)o3)c2)N1 (stereo not given)	37.4%	-38.2% (active)	-85.2% (active)	-51.5% (active)	-67.8% (active)	3.07% (active)	-49.1% (active)	-72.2% (active)	-58.5% (active)	-67.2% (active)
O=C1Nc2ccc(F)cc2/C1=N/c1nnc(Sc2ccccc2)s1	105%	79.7%	110%	87.1%	110%	94.2%	108%	88.5%	100%	99.2%
COc1cc(/C=C2\C(=O)N(c3c(Cl)cccc3Cl)c3ccccc32)cc(OC)c1OCCCCCCn1c2ccccc2c(=O)c2ccccc21	104%	98.8%	106%	100%	106%	87.6%	99%	93.8%	111%	93.8%
COc1ccc(-c2cc(-c3cc(OC)c(OC)c(OC)c3)c(C#N)c(=O)n2CCCCCC(=O)NO)cc1	92.5%	83%	97.8%	75.9%	92.9%	91.6%	91.2%	90.4%	99.6%	99.5%
CCN(CC)S(=O)(=O)c1ccc(S(=O)(=O)N2CCC[C@@H](C(=O)N3CCN(C(=O)OC(C)(C)C)CC3)C2)cc1	61.2%	35%	93.7%	77.7%	74.4%	73.1%	55.8%	77.7%	49.9%	77.9%
COc1ccc(NC(=O)c2sc3nc(C)c(C(O)c4ccccc4)cc3c2N)cc1 (stereo not given)	14.1%	8.04% (active)	38%	27.7%	-7.22% (active)	50.3%	23.1%	-4.84% (active)	64.4%	7.65% (active)
CN1C(=O)N(C)C2C1NC(=S)N2/N=C/C=C/c1ccccc1[N+](=O)[O-] (stereo not given)	18.7%	14.7%	54.4%	56.1%	13.1%	41.3%	9.8% (active)	2.83% (active)	44.1%	6.06% (active)
COc1cccc(/C=C/C(=O)c2cc3c(N)c(C(=O)Nc4ccccc4C)sc3nc2C)c1	8.15% (active)	12.9%	78.6%	52.8%	-10.2% (active)	28.9%	74%	50.9%	83.2%	47.5%
CN1C(=O)/C(=C/c2ccc(C(=O)Nc3ncc(Cc4ccc(F)cc4)s3)cc2)SC1=S	38.8%	44.7%	47.1%	56.2%	36.8%	49.1%	24.3%	38.4%	65.6%	19.6%
CNC(=O)c1cc(Oc2ccc3nc(NC(=O)Nc4ccc(Cl)c(Cl)c4)sc3c2)ccn1	35.3%	62.5%	-5.7% (active)	39.5%	88.6%	11.9%	-0.659% (active)	22.5%	74.7%	1.23% (active)
CCCCn1sc(=O)n(Cc2ccc(CNC(=O)OCc3ccc4c(Cl)cc(Cl)c(O)c4n3)cc2)c1=O	58.5%	42.9%	73%	84.4%	74.3%	67.1%	34.5%	78%	97.6%	60.7%
CCNc1nc(-c2ccc(F)cc2)c(C#N)c(=O)n1C	63.4%	100%	93%	33.6%	44%	58.5%	59.7%	59.7%	102%	82.8%
Nc1c(C(=O)Nc2ccncc2)sc2nc3c(cc12)CCCCC3	89.2%	51.8%	90.6%	90.9%	84.2%	99.5%	71.5%	73.2%	76%	91.9%
